One test deals with Albumin (Bos taurus) (UniProt P02769). As to the kind of experiment: bovine serum albumin binders on microarray, profiling panel, artefact control for SMM control protein annotation, biochemical, small-molecule microarray, Alexa647 label, 635/667 nm fluorescence (AID 1118).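 Also: score merges 667 nm emission intensity and signal-to-noise per printed compound spot.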 As to conditions: BSA-A647 binding, fluorescence 635 nm, higher = more signal.
Test [1] is described as follows: small-molecule microarray binders of probe aXIP, primary screen, biochemical, NeuroSMM set, 635/667 nm fluorescence (AID 1119).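 Also: probe is the protein aXip251-270 applied at 1 µg/mL to compound-printed slides; binding of probe to printed compounds measured as 667 nm fluorescence plus signal to noise.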 As to conditions: higher = more signal, called active from +8 up or from −8 down.
Test [2] in a line: small-molecule binders of probe aNOTCH3, primary screen, biochemical, small-molecule microarray, 635/667 nm fluorescence (AID 1120).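 Also: probe is a biotin-tagged antibody raised against NOTCH3 rather than NOTCH3 protein; score merges spot fluorescence near 667 nm with spot signal to noise.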 As to conditions: higher = more signal.
The nature of test [3]: small-molecule binders of probe aNOTCH2, primary screen, biochemical, small-molecule microarray, 635/667 nm fluorescence (AID 1121).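 Also: score merges feature fluorescence read at 667 nm with its signal to noise.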 The conditions noted are these: higher = more signal.
The target in test [4] is Carbonic anhydrase 2 (Homo sapiens) (UniProt P00918). The test can be described thus: CAII small-molecule binders, profiling panel, biochemical, small-molecule microarray, Alexa647-labelled CAII (AID 1122). The conditions noted are these: CAII-A647 binding fluorescence, higher = more signal.
Test [5] in a line: COS7 lysate on small-molecule microarray, probe aHis, 635 nm (AID 1123).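 Also: z-score combines 667nm fluorescence intensity with signal-to-noise per printed compound spot.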 The conditions noted are these: COS7 cell lysate, fluorescence, higher = more signal.
The nature of test [6]: compound binding in COS7 lysate, probe aLAP1, primary screen, cell lysate, small-molecule microarray (AID 1124).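 Also: lysate comes from COS7 cells expressing LAP1 and is applied at 0.3 µg/mL; score merges spot fluorescence near 667 nm with signal-to-noise over triplicate slides.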 As to conditions: probe aLAP1, fluorescence, higher = more signal.
For another test, the system named is Sam68 (KHDRBS1). The test can be described thus: Sam68 small-molecule binders, primary screen, biochemical, small-molecule microarray, 635 nm fluorescence (AID 1125).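 Also: score merges 667 nm channel intensity with signal to noise over triplicate slides.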 As to conditions: small-molecule microarray binding, higher = more signal.
For test [7], the system named is Chordin-like protein 2 (CHRDL2). As to the kind of experiment: CHRDL2 small-molecule binders, primary screen, biochemical, small-molecule microarray, 635 nm fluorescence (AID 1126).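 Also: printed compound slides probed with Chrdl2 protein at 4 µg/mL for 1 h at 4 C; score merges 667 nm emission intensity with signal to noise over three replicate slides.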 As to conditions: small-molecule microarray binding, fluorescence 635 nm; higher = more signal.
Test [8] has as its target Concanavalin-A (Canavalia ensiformis) (UniProt P02866). The test can be described thus: ConA small-molecule binders, primary screen, artefact control for SMM control protein annotation, biochemical, small-molecule microarray, Alexa647 label, 635 nm (AID 1127).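 Also: z combines 667 nm emission intensity with signal-to-noise across three replicate slides.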 As to conditions: ConA-A647 binding fluorescence, higher = more signal.
The nature of test [9]: anti-His antibody binders, primary screen, artefact control for SMM control protein annotation, biochemical, small-molecule microarray, 635 nm fluorescence (AID 1128).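 Also: score merges feature fluorescence with signal-to-noise for each printed compound spot.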 As to conditions: anti-His Alexa647 antibody binding, higher = more signal.
For test [10], the system named is Human papillomavirus type 1a E7 protein (residues 1-88). As to the kind of experiment: HPV1a E7 small-molecule binders, primary screen, biochemical, small-molecule microarray, residues 1-88, 635 nm (AID 1129). As to conditions: small-molecule microarray binding, fluorescence 635 nm; higher = more signal.
In test [11] the target is Focal adhesion kinase 1 (Homo sapiens) (UniProt Q05397). The test can be described thus: small-molecule microarray binders of FAK, primary screen, biochemical, 635/667 nm fluorescence, BSA, DTT (AID 1130).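 Also: composite of spot emission at 667 nm and signal to noise over triplicate slides.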 The conditions noted are these: PTK2 binding, 635 nm fluorescence, higher = more signal.
Chain of Focal adhesion kinase 1 (Homo sapiens) (Q05397 whole entry, looked up): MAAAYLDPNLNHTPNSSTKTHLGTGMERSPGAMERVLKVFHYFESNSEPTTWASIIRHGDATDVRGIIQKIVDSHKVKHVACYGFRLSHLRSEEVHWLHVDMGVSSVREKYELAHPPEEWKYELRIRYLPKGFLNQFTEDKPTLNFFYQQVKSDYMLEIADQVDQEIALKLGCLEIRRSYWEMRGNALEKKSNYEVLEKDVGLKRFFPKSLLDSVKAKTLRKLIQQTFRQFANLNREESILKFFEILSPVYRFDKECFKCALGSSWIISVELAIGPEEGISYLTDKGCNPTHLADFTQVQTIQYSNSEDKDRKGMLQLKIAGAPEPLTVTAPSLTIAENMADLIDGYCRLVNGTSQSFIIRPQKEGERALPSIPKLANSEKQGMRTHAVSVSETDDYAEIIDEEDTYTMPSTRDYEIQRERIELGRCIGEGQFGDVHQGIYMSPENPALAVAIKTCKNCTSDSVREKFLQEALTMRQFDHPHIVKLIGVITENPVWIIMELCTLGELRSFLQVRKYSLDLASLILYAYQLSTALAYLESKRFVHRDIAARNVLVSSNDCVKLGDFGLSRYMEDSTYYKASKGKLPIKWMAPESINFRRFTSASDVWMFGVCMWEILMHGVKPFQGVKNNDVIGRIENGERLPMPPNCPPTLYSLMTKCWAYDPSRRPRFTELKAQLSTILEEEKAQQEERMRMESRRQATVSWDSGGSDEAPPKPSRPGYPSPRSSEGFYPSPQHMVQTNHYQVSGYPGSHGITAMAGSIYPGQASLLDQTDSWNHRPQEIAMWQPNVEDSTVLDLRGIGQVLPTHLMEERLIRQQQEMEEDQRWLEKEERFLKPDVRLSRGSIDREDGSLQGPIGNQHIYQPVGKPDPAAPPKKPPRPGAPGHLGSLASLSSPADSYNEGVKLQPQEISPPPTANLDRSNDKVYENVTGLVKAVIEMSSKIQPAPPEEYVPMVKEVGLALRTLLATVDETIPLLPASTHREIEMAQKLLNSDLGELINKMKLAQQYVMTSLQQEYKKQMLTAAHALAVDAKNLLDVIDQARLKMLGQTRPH
Test [12] concerns Fibrinogen (Alexa647-labelled). The test can be described thus: fibrinogen binders on compound microarrays, profiling panel, artefact control for SMM control-protein annotation, biochemical, small-molecule microarray, 635/667 nm fluorescence (AID 1131).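 Also: z-score merges 667 nm fluorescence with per-spot signal-to-noise over triplicate slides.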 The conditions noted are these: fibrinogen-A647 binding fluorescence, higher = more signal.
For test [13], the target named is Follistatin (Homo sapiens) (UniProt P19883). As to the kind of experiment: follistatin binders on small-molecule microarrays, primary screen, biochemical, small-molecule microarray, 635/667 nm fluorescence (AID 1132). As to conditions: FST binding, 635 nm fluorescence, higher = more signal.
Chain of Follistatin (Homo sapiens) (P19883 whole entry, looked up): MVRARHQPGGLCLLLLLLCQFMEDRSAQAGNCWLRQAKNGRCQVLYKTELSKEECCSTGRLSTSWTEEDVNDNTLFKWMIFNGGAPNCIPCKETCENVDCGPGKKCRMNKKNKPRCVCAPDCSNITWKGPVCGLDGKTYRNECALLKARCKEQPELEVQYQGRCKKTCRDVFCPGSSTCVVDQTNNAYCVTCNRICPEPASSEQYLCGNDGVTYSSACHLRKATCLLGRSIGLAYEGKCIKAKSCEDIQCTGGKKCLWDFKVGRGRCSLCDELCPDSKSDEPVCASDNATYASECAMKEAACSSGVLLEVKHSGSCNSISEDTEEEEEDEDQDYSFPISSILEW
Test [14] concerns the target Fibroblast growth factor 2 (Homo sapiens) (UniProt P09038). The test can be described thus: FGF2 binders on small-molecule microarrays, primary screen, biochemical, small-molecule microarray, 635/667 nm fluorescence (AID 1133). As to conditions: small-molecule microarray binding, FGF2, fluorescence 635/667; higher = more signal.
Test [15] is described as follows: mitochondrial membrane potential change in A549 cells, profiling panel, cell-based, JC-1 fluorescence, basal, 24 h, 100 nL (AID 1138).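 Also: A549 lung adenocarcinoma cells under basal conditions with no added stimulus; test concentration not given here.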 The conditions noted are these: higher = more signal.
In a further test the test system is Lefty1. As to the kind of experiment: Lefty1 binders on small-molecule microarrays, primary screen, biochemical, small-molecule microarray, 635/667 nm fluorescence (AID 1139). The conditions noted are these: small-molecule microarray binding, fluorescence 635/667; higher = more signal.
Test [16] deals with wheat germ agglutinin (Triticum aestivum), Alexa647-labelled. As to the kind of experiment: wheat germ agglutinin binders on compound microarrays, profiling panel, artefact control for SMM control-protein annotation, biochemical, small-molecule microarray, 635/667 nm fluorescence (AID 1140).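 Also: score merges 667 nm feature emission with signal to noise over triplicate slides.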 As to conditions: WGA-A647 binding, 635 nm fluorescence, higher = more signal.
Test [17] concerns the target Luciferin 4-monooxygenase (Photinus pyralis) (UniProt P08659). The test can be described thus: firefly luciferase enzyme inhibitors, primary screen, biochemical, luminescence, purified enzyme, 2006 set (AID 1141).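 Also: cell-free assay with purified firefly luciferase at 100 ng per well in PBS; test concentration not given here.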 The conditions noted are these: SteadyGlo luminescence, 30 min, higher = more signal, called active from +8 up or from −8 down.

Active and inactive are the calls of the source.

Chain of Fibroblast growth factor 2 (Homo sapiens) (P09038 whole entry, looked up): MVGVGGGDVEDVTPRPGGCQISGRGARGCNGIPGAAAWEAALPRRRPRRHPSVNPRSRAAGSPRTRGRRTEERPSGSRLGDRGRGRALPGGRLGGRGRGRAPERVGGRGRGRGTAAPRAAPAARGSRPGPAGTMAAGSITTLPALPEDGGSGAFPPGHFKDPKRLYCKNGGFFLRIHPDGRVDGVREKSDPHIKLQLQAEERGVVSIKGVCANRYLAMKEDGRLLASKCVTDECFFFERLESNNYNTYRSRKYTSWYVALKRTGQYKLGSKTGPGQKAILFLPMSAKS
Chain of Concanavalin-A (Canavalia ensiformis) (P02866 whole entry, looked up): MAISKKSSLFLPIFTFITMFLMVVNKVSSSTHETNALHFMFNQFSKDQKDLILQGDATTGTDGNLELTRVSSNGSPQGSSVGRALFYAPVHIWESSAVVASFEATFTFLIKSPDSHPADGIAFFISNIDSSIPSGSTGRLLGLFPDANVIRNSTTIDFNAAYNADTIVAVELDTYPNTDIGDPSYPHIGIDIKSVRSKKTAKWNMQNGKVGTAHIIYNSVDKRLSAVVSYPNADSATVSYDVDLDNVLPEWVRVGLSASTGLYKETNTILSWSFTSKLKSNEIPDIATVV
Chain of Albumin (Bos taurus) (P02769 whole entry, looked up): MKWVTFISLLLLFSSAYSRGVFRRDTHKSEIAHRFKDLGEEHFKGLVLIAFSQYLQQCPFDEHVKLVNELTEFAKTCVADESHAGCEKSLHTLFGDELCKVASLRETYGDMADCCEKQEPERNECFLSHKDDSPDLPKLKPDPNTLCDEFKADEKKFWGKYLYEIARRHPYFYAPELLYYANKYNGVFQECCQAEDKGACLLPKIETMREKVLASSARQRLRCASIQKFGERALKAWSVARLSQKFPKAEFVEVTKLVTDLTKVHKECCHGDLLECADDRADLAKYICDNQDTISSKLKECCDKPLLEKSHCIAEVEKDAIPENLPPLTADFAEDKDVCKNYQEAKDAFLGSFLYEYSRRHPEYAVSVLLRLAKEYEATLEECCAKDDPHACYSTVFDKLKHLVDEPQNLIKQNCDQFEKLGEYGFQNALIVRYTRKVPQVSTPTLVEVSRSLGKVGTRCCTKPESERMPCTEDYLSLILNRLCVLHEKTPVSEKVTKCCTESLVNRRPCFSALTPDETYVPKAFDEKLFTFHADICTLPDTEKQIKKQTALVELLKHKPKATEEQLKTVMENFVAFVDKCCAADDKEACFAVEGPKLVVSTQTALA
Chain of Luciferin 4-monooxygenase (Photinus pyralis) (P08659 whole entry, looked up): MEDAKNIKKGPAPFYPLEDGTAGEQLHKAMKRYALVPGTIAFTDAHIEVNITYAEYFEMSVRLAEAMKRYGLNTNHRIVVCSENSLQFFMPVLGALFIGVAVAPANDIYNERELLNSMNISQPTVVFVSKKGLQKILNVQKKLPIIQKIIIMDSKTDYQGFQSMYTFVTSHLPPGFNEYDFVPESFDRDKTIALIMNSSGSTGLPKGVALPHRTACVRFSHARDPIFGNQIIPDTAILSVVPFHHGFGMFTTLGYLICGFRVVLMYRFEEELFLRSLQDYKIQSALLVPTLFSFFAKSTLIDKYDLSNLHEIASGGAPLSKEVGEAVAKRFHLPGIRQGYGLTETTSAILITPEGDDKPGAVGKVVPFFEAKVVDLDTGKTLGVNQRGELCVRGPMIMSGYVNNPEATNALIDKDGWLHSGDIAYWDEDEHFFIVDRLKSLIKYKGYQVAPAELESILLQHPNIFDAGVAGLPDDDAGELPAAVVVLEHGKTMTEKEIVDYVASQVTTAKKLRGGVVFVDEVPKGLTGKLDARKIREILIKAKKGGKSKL

As for `C[C@@H]1CC[C@@H](C(=O)O)N[C@H]1c1cccc(N2CCOCC2)c1`, the composite z-score with Albumin (Bos taurus) was 0.262; in [2] it was 0.0624; in [3], -0.126; in [4], 0.295; in test [5], 0.531; in [6], -0.581. Further, the composite z-score was 0.225 in the test on Sam68 (KHDRBS1); 0.224 in test [7]; 0.305 in test [8]; 0.06 in test [9]; 0.827 in [10]; 0.455 in test [11]. For the same compound, the composite z-score came to 0.301 in test [12]; 0.769 in test [13]; 0.652 in test [14]; 0.554 with Lefty1; 0.227 in test [16]. The composite Z-score in test [1] is 0.227 (inactive). The z-score in test [15] was 2.11; in [17], -1.34 (inactive).
`C#CCCCON=C1C[C@@H](O)[C@@H](O)[C@@H]2[C@@H]3C(=O)N(CC)C(=O)[C@@H]3CC[C@H]12`: the composite z-score in the test with Albumin (Bos taurus) was -0.0021; in test [2] it was -0.118; in test [3], -0.148; in [4] it was 0.728; in [5] it was 1.35; in test [6] it was 0.187. Moreover, the composite z-score in the test with Sam68 (KHDRBS1) is 0.866; in test [7] it was -0.0382; in test [8], -0.357; in test [9], 1.93; in [10], 0.286; in test [11], -0.442. Besides, the composite z-score in [12] is 0.636; in test [13], -0.473; in [14], -0.0374; in the test on Lefty1, 0.162; in test [16], 1.07. Further, the composite Z-score in test [1] is 0.52 (inactive). Also, the results for the z-score in test [15] and in test [17] were -0.27 and 0.0384 (inactive), respectively.
For the compound `CC(C)CON=C1[C@H]2CCn3c(=O)n(C)c(=O)n3[C@H]2[C@H](O)[C@@H]2O[C@H]12`, the composite z-score in the test with Albumin (Bos taurus) is -0.0213; in [2], 0.236; in test [3], -0.139; in [4], -0.148; in [5], -0.818; in test [6] it was 0.854. In addition, the composite z-score in the test on Sam68 (KHDRBS1) was determined as 0.471; in test [7], 0.783; in [8], 0.328; in test [9], 0.457; in test [10] it was 0.398; in [11], 0.0335. The composite z-score in test [12] turned out to be 0.413; in test [13] it was 0.581; in test [14], 0.411; in the test on Lefty1, 1.02; in test [16] it was 0.324. Moreover, the composite Z-score in test [1] is -0.483 (inactive). Besides, the values for the z-score in test [15] and in test [17] were 0.563 and -0.571 (inactive), respectively.
As to `C=CC[C@@H]1C=C[C@H](ON=C2C[C@@H](O)[C@@H](O)[C@@H]3[C@@H]4C(=O)N(CC)C(=O)[C@@H]4CC[C@@H]23)[C@@H](CO)O1`, the composite z-score was -0.873 with Albumin (Bos taurus); -0.16 in [2]; -0.237 in test [3]; 0.452 in [4]; 0.429 in test [5]; -0.289 in test [6]. Further, the composite z-score was -0.444 in the test on Sam68 (KHDRBS1); -0.0673 in test [7]; -1.18 in test [8]; -2.3 in test [9]; -1.1 in [10]; 0.382 in test [11]. For the same compound, the composite z-score in test [12] is -1.15; in test [13], -0.707; in test [14] it was 0.119; with Lefty1, 0.158; in [16], -1.41. In addition, in test [1], the composite Z-score was -0.116 (inactive). The z-score in [15] was -0.992; in test [17] it was 1.3 (inactive).
For `CCOC(=O)[C@H](Cc1ccccc1)NC(=O)CCC1CC(OC(=O)NCc2cccc3ccccc23)CC2(CCCC(COC(=O)NCCc3ccccc3OC)O2)O1` (stereo not given in full), the composite z-score with Albumin (Bos taurus) was 0.49; in test [2], 0.121; in test [3], -0.126; in test [4] it was 0.224; in test [5], 0.474; in test [6], -0.114. The composite z-score with Sam68 (KHDRBS1) was 1.19; in [7] it was 0.241; in test [8], 0.879; in [9], 0.704; in test [10], 0.79; in [11], 0.201. The composite z-score in [12] was 0.287; in test [13], 0.798; in [14] it was 0.793; in the test with Lefty1, 0.99; in [16] it was 0.404. Moreover, in test [1], the composite Z-score is -0.564 (inactive). The z-score is -0.538 in [15] and 0.821 (inactive) in test [17].
As for `CC(=O)OC[C@H]1O[C@@H](ON=C2[C@H]3CCn4c(=O)n(-c5ccccc5)c(=O)n4[C@H]3[C@H](O)[C@@H]3O[C@H]23)[C@H](OC(C)=O)[C@@H](OC(C)=O)[C@@H]1OC(C)=O`, the composite z-score in the test with Albumin (Bos taurus) was 0.0931; in test [2] it was 0.086; in [3] it was -0.186; in test [4], 0.541; in test [5] it was 1.09; in test [6], 0.0273. Besides, the composite z-score in the test on Sam68 (KHDRBS1) was 1.07; in [7] it was 0.544; in test [8] it was 0.339; in test [9], 1.66; in [10] it was 0.894; in test [11], -0.144. Also, the composite z-score worked out at 0.8 in [12]; 0.419 in test [13]; 0.431 in [14]; 0.413 with Lefty1; 0.169 in test [16]. Further, the composite Z-score in test [1] was 0.0029 (inactive). In addition, the z-score was 0.188 in test [15] and 0.939 (inactive) in test [17].

Source of the values: PubChem BioAssay.
